Most compounds without a hit are left out; they make up all but 19% or so of the library.
HT1080NT lethal – kills 2HG-producing HT-1080-NT fibrosarcoma cells; HT-1080-NT fibrosarcoma viability, CellTiter-Glo ATP luminescence, 48 h; Potency, µM (series often up to 46.1 µM), without a hit: at the top dose activity, negative = less viability, hits mostly cytotoxic; 360,000 compounds, 1.6% hits; AID 686970;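 note: NT is the 2HG producing partner of a matched IDH1 knockdown line; potency is the fitted concentration of half-maximal effect; 0% = DMSO-treated cells and -100% = media-only wells without cells; nearly all actives have a fitted effect of over 55% in size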
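Fibrosarcoma NT cells, 750 per well in 5% FBS RPMI, were exposed to compound for 48 hours. Viability: CellTiter-Glo luminescence.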
TDP1 cell noCPT – qHTS for Inhibitors of human tyrosyl-DNA phosphodiesterase 1 (TDP1): qHTS in cells in absence of CPT | DT40 Tdp1-/- hTDP1 cells, no CPT, ATP luminescence, 48 h | Potency, µM (series often up to 46.2 µM), for the others: at the highest dose activity change, negative = growth inhibition, hits mostly inhibitors | 420,000 compounds, 15% hits | AID 686978, 2013; note: potency is the fitted concentration of half-maximal effect; nearly all actives have a fitted effect of over 55% in size
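Seeded 400 DT40-hTDP1 cells/well (vehicle DMSO, no 20 nM CPT); pinned compounds; ≥48 hr at 37 °C; CellTiter-Glo luminescence as viability measure.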
DT40 TDP1 CPT – growth inhibition of DT40 Tdp1-/-;hTDP1 cells with camptothecin (screen for TDP1 inhibitors); chicken DT40 Tdp1-/-;hTDP1 cells + 20 nM CPT, ATP luminescence, 48 h; Potency, µM (top dose mostly 46.2 µM), for the others: at the highest dose activity change, negative = growth inhibition, usual class: inhibitors; AID 686979; 420,000 compounds, 12% hits; note: potency is the fitted concentration of half-maximal effect; nearly all actives have a fitted effect of over 55% in size
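Chicken DT40 Tdp1-/- cells stably complemented with human TDP1 were seeded at 400 cells/well in medium containing 20 nM camptothecin, exposed to pin-transferred compounds, and grown at 37 °C for at least 48 hr. Viability was read as ATP luminescence.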
uPA generation – cell surface uPA generation inhibition; cell surface uPA generation assay, qHTS; Potency, µM (top dose mostly 38.3 µM), inactives show at the highest dose activity change, negative = inhibition, actives largely listed as inhibitors; 330,000 compounds, 0.31% hits; AID 540303; active = well fitted inhibition curve with a large enough effect; inconclusive = small, poorly fitted or top-dose-only effect; inactive = no such curve, though single readings can be large or run the other way; tested in mouse RAW 264.7 cells; note: potency is the fitted concentration of half-maximal effect; nearly all actives have a fitted effect of over 55% in size
IL-1B inflam inh – blocks inflammasome-driven IL-1 beta release. THP-1 LPS/ATP IL-1B secretion, AlphaLISA, 16 h; active compounds read low. activity change, % at 57.5 µM. 360,000 compounds, 4.7% hits; in the data active = activity change below about -50%; inconclusive = mostly about -30% to -49%
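Secreted IL-1B measured by AlphaLISA bead assay after 16 h compound exposure of THP-1 cells; compounds (final up to 57.5 uM) added 1 h before LPS (250 ng/mL) and ATP (1.25 mM) stimulation; lower signal means less secretion.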
HT1080 IDH1KD tx – kills HT-1080 cells with IDH1 knockdown; HT-1080 IDH1 knockdown viability, ATP luminescence, 48 h; Potency, µM (titrated, usually from 46.1 µM), inactives show top-dose activity, negative = toxicity, usual class: cytotoxic; 360,000 compounds, 2% hits; AID 686971;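 note: potency is the fitted concentration of half-maximal effect; 0% = DMSO wells and -100% = cell-free medium wells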
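IDH1KD HT-1080 cells, 750/well, RPMI + 5% FBS; compound pinned after 2 h settling; 48 h, 37 °C; CellTiter-Glo luminescence; % activity normalised to DMSO and no-cell wells; curves fitted, classed by r2 and efficacy.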
Numbers without * were called inactive; i = inactive; ? = inconclusive; . = no result given; [ ] = dose if it differs, or a comment. Unless noted, calls come from the whole dose curve; as a rule, active = well fitted curve in the direction sought with a large enough effect; inconclusive = small, poorly fitted or top-dose-only effect, or another doubt; inactive = no such curve, though single readings can be large; an effect the other way counts as inactive or inconclusive. Unless noted, % is set by controls: 0 for no effect and ±100 for the full control effect.

SMILES | HT1080NT lethal | TDP1 cell noCPT | DT40 TDP1 CPT | uPA generation | IL-1B inflam inh | HT1080 IDH1KD tx
CCC(C)(C)C1CCc2[nH]nc(C(=O)NCc3ccccn3)c2C1 (stereo not drawn) | 4.2% | 23.1µM* | 14.6µM* | -12.7% | 15.2 | 2.7%
CC(C)(C)OC(=O)N(CCc1ccccc1)Cc1ccccc1OCc1cccc(NC(=O)C2CCC2)c1 | -3.5% | 13µM* | 16.4µM* | -18.2% | -11.7 | -1.4%
CCCNCC1COc2ccccc2O1 (stereo not drawn) | 12.5% | -4.7% | -2.7% | . | 16.5 | -2.3%
CCOC(=O)Cc1ccc(NC(=O)NCc2cccn2Cc2ccccc2)cc1 | . | 20.6µM* | 13µM* | . | . | .
O=C1/C(=C/c2ccccc2)Nc2ccccc21 | -20.5% | -18.3% | -23.9% | . | ? | -22.0%
CCN(CC)c1nn2c(=O)c(C(=O)NCCc3ccccc3C)cnc2s1 | . | ? | 16.4µM* | . | . | .
C#CCOCCOCCOCCNc1nc(N2CCN(C(=O)CCCCCCCCCCNC(=O)Cn3cc(CCCCCN)nn3)CC2)nc(N2CCN(C(=O)CCCCCCCCCCNC(=O)[C@H](CO)n3cc(CCCCCN)nn3)CC2)n1 | -16.5% | ? | ? | -9.3% | -70.8* | ?
CCN(CC)S(=O)(=O)c1ccc(C)c(NC(=O)CSc2nc3ccccc3[nH]2)c1 | -9.0% | 23.1µM* | ? | -4.3% | 3.6 | -14.6%
O=C(Nc1ccc(Cl)cn1)c1cccc2ccccc12 | ? | 5.8µM* | 5.17µM* | 8.91µM* | 0.0 | 11.6µM*
Cc1ccc(NCCC(=O)c2ccccc2)cc1Cl | -10.6% | 14.6µM* | 10.3µM* | 4.9% | -4.1 | -7.2%
COc1ccc(-c2nc(C(=O)N3CCN(C)CC3)sc2-c2ccc(OC)cc2)cc1 | . | -19.7% | -8.6% | . | . | .
O=c1[nH]c(=S)[nH]c2c1[C@H](CCc1cccc(Cl)c1)O[C@H](C1CC1)C2 | -21.5% | -13.0% | -10.2% | . | 19.2 | ?
Cc1ccc(N(CC(O)Cn2c3ccccc3c3ccccc32)S(=O)(=O)c2ccc(F)cc2)cc1 (stereo not drawn) | . | 20.6µM* | ? | . | . | .
COc1ccc(/C=C/C(=O)NC(=S)NNC(=O)Cc2cccs2)cc1 | 14.6µM* | ? | 20.6µM* | -5.6% | 70.6 | 16.4µM*
O[C@H]1CN(CC2CCCCC2)[C@@H](c2ccc(Cl)cc2)C[C@@H]1n1cc(C2CC2)nn1 | ? | ? | ? | . | -15.3 | ?
CCOc1ccc(N2C(=O)C3C(c4ccccc4)=NN(c4ccccc4)C3C2=O)cc1 (stereo not drawn) | 3.0% | -5.1% | -3.2% | 8.1% | 8.7 | -19.0%
COc1ccc(Br)cc1CNC(=O)CCc1nc(-c2ccc(C)cc2)no1 | -16.1% | ? | -21.6% | 4.9% | 6.4 | -9.4%[9.24 µM]
CCC1=Nc2cc(C(=O)NC3CCC(C)CC3)ccc2Sc2ccc(C)cc21 (stereo not drawn) | . | 0.651µM* | 1.3µM* | . | . | .
Cc1ccccc1CNC(=O)C1CCN(S(=O)(=O)Cc2ccccc2)CC1 | . | 1.4% | 2.2% | . | . | .
CC1=NN(C(=O)c2ccccc2)C(O)(c2ccc(Br)cc2)C1 (stereo not drawn) | -22.5% | ? | 5.8µM* | 2.3% | 45.1 | ?
Nc1ccc(C(=O)OCC(=O)N2c3ccccc3Sc3ccccc32)cc1[N+](=O)[O-] | -3.1% | 7.31µM* | ? | 6.5% | -2.6 | -12.8%
CN1CCN(C(=O)Cn2c(=O)oc3cc(S(=O)(=O)NCc4ccccc4)ccc32)CC1 | 3.3% | -25.7% | ? | -4.2% | -0.6 | -4.7%
N#Cc1c(NC(=S)NC(=O)C2CCCC2)sc2c1CCCCC2 | -10.9% | ? | ? | -3.4% | -54.4* | -19.9%
CC(=O)Nc1ccc(-c2ccnc3c2CC(C)(C(=O)NCCC(F)(F)F)O3)cc1 (stereo not drawn) | -16.5% | ? | ? | . | 13.6 | -28.4%
O=S(=O)(c1ccc(N2CCN(Cc3ccccc3)CC2)nc1)N1CCCC1 | -11.5% | ? | 16.4µM* | 4.3% | 3.9 | -3.5%
SMILES | HT1080NT lethal | TDP1 cell noCPT | DT40 TDP1 CPT | uPA generation | IL-1B inflam inh | HT1080 IDH1KD tx
COCCNC(=O)c1c(C)oc2nc(C)nc(N3CCOCC3)c12 | . | 9.0% | -0.4% | . | . | .
CC(C)(C)c1ccc(-c2nnc(SCCC#N)n2C2CCCC2)cc1 | ? | 18.4µM* | 18.4µM* | 4.0% | -51.2* | ?
Cn1c(=O)c2c(nc(SCCN3CCOCC3)n2C)n(C)c1=O | 3.1% | ? | 1.7% | 19.2% | 6.5 | 6.4%
Cn1c2ccsc2c2ncn(Cc3ccccc3F)c(=O)c21 | . | . | . | 24.4% | . | .
O=C(NCCc1nnc2ccc(NCCCN3CCOCC3)nn12)c1ccccc1 | -1.0% | -4.3% | -2.0% | 4.4% | i | -1.4%
Clc1ccc(CN2CCN(c3ncccn3)CC2)c(Cl)c1 | ? | 2.3% | -4.4% | ? | -12.1 | -15.7%
Cc1ccc(-c2nc(NCc3ccco3)c3ccccc3n2)cc1 | ? | ? | ? | -4.8% | 4.8 | -15.2%
C=CCc1ccccc1OCC(O)CNC(C)C (stereo not drawn) | -16.4% | -9.4% | -14.6% | -14.4% | -70.2* | 3.6%
Cc1ccc(S(=O)(=O)Nc2cc3c(cc2N2CCOCC2)n(C)c(=O)c(=O)n3C)cc1 | 0.4% | 2.7% | -12.1% | 4.0% | -10.5 | 4.5%

From PubChem BioAssay
